In PubChem BioAssay (Tox21):
Values joined by “and” are separate entries in the source; they are usually repeats but may differ in a detail not shown here. Equal entries are not always repeated. Inconclusive results are not listed. Where a call stands in place of a potency, no number is given. Where a structure was tested more than once in an assay, its records may differ in their call. Active and inactive are the calls of the source. Unless noted, calls follow the shape of the full dose curve.

Key:
[1] = qHTS assay to identify small molecule agonists of the peroxisome proliferator-activated receptor delta (PPARd) signaling pathway - cell viability counter screen (AID 743211; active = well fitted curve in the direction sought with a large enough effect in the repeat runs; an effect the other way counts as inactive or inconclusive; also: nearly all actives have a fitted effect of over 55% in size; also: potency is read from the fitted curve at half-maximal effect)
Procedure, shortened: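 Luminescent ATP viability assay (CellTiter-Glo, 30 min RT) in UAS-bla HEK293H cells carrying the PPAR delta reporter construct, 3000 cells/well, after a 17 h compound treatment at 37 C.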

[2] = target: Peroxisome proliferator-activated receptor delta (Homo sapiens) (UniProt Q03181); experiment: qHTS assay to identify small molecule agonists of the peroxisome proliferator-activated receptor delta (PPARd) signaling pathway (AID 743212)
Procedure, shortened: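 A PPARd-bla HEK293H line with beta-lactamase under an Upstream Activator Sequence is treated with compounds at 37 C. Substrate loading for 2 h at room temperature precedes the fluorescence measurement.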

[3] = qHTS assay to identify small molecule antagonists of the peroxisome proliferator-activated receptor delta (PPARd) signaling pathway - cell viability counter screen (AID 743213; active = well fitted curve in the direction sought with a large enough effect in the repeat runs; an effect the other way counts as inactive or inconclusive; also: nearly all actives have a fitted effect of over 50% in size; also: potency is read from the fitted curve at half-maximal effect)
Procedure, shortened: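 PPARd-bla HEK293H cells were treated with compounds plus agonist L165041 (300 nM final) for 17 h at 37 C. Viability was then read in the same wells by CellTiter-Glo luminescence after 30 min at room temperature.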

[4] = target: Peroxisome proliferator-activated receptor delta (Homo sapiens) (UniProt Q03181); experiment: qHTS assay to identify small molecule antagonists of the peroxisome proliferator-activated receptor delta (PPARd) signaling pathway (AID 743215; active = well fitted inhibition curve with a large enough effect in the signal ratio in the repeat runs, not every such curve was filed as active; the % refers to the signal ratio;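 also: cells stimulated with agonist L165041 at 300 nM final during compound exposure; series mostly up to about 62 µM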)
Procedure, shortened: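 Read-out is beta-lactamase FRET fluorescence, measured 2 h after substrate addition at room temperature. Beforehand, UAS-bla HEK293H cells carrying the PPARd reporter were exposed to compounds with L165041 at 300 nM final for 17 h at 37 C.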

[5] = qHTS assay to identify small molecule agonists of the farnesoid-X-receptor (FXR) signaling pathway - cell viability counter screen (AID 743218; active = well fitted curve in the direction sought with a large enough effect in the repeat runs; an effect the other way counts as inactive or inconclusive; also: nearly all actives have a fitted effect of over 45% in size)
Procedure, shortened: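 HEK 293T FXR-bla cells; 5 h pre-incubation, 16 h compound exposure at 37 C; LiveBLAzer substrate 2 h RT, then CellTiter-Glo 30 min RT, luminescence.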

[6] = qHTS assay to identify small molecule antagonists of the farnesoid-X-receptor (FXR) signaling pathway - cell viability counter screen (AID 743221; active = well fitted cell-killing curve with a large enough effect in the repeat runs, not every such curve was filed as active; also: nearly all actives have a fitted effect of over 50% in size)
Procedure, shortened: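 In GeneBLAzer FXR-UAS-bla HEK 293T cells stimulated with 50 uM chenodeoxycholic acid (final), compounds acted for 16 h at 37 C. Viability was assessed afterwards by CellTiter-Glo luminescence.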

[7] = target: Vitamin D3 receptor (Homo sapiens) (UniProt P11473); experiment: qHTS assay to identify small molecule agonists of the vitamin D receptor (VDR) signaling pathway (AID 743222)
Procedure, shortened: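 VDR-bla cells, 2,000/well; 4 h preincubation 37C; cpd (DMSO) 16 h; LiveBLAzer B/G substrate 2 h RT; fluorescence intensity read.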

[8] = target: Vitamin D3 receptor (Homo sapiens) (UniProt P11473); experiment: qHTS assay to identify small molecule antagonists of the vitamin D receptor (VDR) signaling pathway (AID 743223; active = well fitted inhibition curve with a large enough effect in the signal ratio in the repeat runs, not every such curve was filed as active; the % refers to the signal ratio)
Procedure, shortened: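 Agonist 1alpha,25-dihydroxyvitamin D3 (3 nM in well) was added with each compound to VDR-bla cells preincubated 4 h. Cells stood 16 h at 37C, then FRET substrate 2 h at room temperature; fluorescence intensity recorded.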

[9] = qHTS assay to identify small molecule agonists of the vitamin D receptor (VDR) signaling pathway - cell viability counter screen (AID 743224; active = well fitted curve in the direction sought with a large enough effect in the repeat runs; an effect the other way counts as inactive or inconclusive; also: series mostly up to about 63 µM; nearly all actives have a fitted effect of over 50% in size)
Procedure, shortened: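 Luminescence from CellTiter-Glo, read after 30 min at room temperature, reports viability of VDR-bla cells treated with compounds for 16 h at 37C in the wells used for the beta-lactamase FRET read.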

[10] = qHTS assay to identify small molecule antagonists of the vitamin D receptor (VDR) signaling pathway - cell viability counter screen (AID 743225; active = well fitted curve in the direction sought with a large enough effect in the repeat runs; an effect the other way counts as inactive or inconclusive; also: nearly all actives have a fitted effect of over 50% in size)
Procedure, shortened: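 Luminescent cell viability (CellTiter-Glo) in VDR-bla HEK 293T cells after 16 h compound exposure at 37C in the presence of 3 nM final 1-alpha,25-dihydroxy vitamin D3.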

[11] = qHTS assay to identify small molecule agonists of the NFkB signaling pathway - cell viability counter screen (AID 1159515); also: series mostly up to about 61 µM; nearly all actives have a fitted effect of over 55% in size
Procedure, shortened: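 Luminescence from CellTiter-Glo (30 min, room temperature) gives viability, measured in the same wells as the beta-lactamase reporter read. Cells were NFkB-bla ME-180, 2,000 per well, treated 5 hr with compounds.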

[12] = qHTS assay to identify small molecule agonists of the endoplasmic reticulum stress response signaling pathway (AID 1159516; active = well fitted activation curve with a large enough effect in the signal ratio in the repeat runs, not every such curve was filed as active; the % refers to the signal ratio)
Procedure, shortened: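 Read-out is beta-lactamase cleavage of a FRET substrate (405 nm excitation; 460 and 530 nm emissions) in ESRE-bla HeLa cells after a 5 hr compound exposure at 37 C. Substrate incubation ran 2 hr at room temperature.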

[13] = qHTS assay to identify small molecule agonists of the endoplasmic reticulum stress response signaling pathway - cell viability counter screen (AID 1159517)
Procedure, shortened: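 CellTiter-Glo was added to wells already read for beta-lactamase FRET, and luminescence was recorded 30 min later. Cells: ESRE-bla HeLa, 1,500 per well, compound exposure 5 hr at 37 C.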

[14] = qHTS assay to identify small molecule antagonists of the retinoid-related orphan receptor gamma (ROR-gamma) signaling pathway - cell viability counter screen (AID 1159520; active = well fitted curve in the direction sought with a large enough effect in the repeat runs; an effect the other way counts as inactive or inconclusive; also: nearly all actives have a fitted effect of over 50% in size)
Procedure, shortened: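 Tet-on ROR gamma CHO cells (1,000/well) were plated 4 hr, given compounds in DMSO for 2 hr at 37 C, then induced with 1 uM final doxycycline for 16 hr. Viability was read as ATP by CellTiter-Glo luminescence after 30 min.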

[15] = target: Nuclear receptor ROR-gamma (Homo sapiens) (UniProt P51449); experiment: qHTS assay to identify small molecule antagonists of the retinoid-related orphan receptor gamma (ROR-gamma) signaling pathway (AID 1159521; active = well fitted curve in the direction sought with a large enough effect in the repeat runs; an effect the other way counts as inactive or inconclusive; also: nearly all actives have a fitted effect of over 50% in size; also: potency is read from the fitted curve at half-maximal effect)
Procedure, shortened: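 CHO cells expressing RORγ under a TET-on promoter, luciferase under RORE control. Dox 1 uM final, 16 h; compounds added 2 h prior. Luminescence decrease measured.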

[16] = qHTS assay to identify small molecule agonists of the AP-1 signaling pathway - cell viability counter screen (AID 1159525); also: nearly all actives have a fitted effect of over 55% in size
Procedure, shortened: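 ME-180 AP-1-bla, 2500 cells/well, Opti-MEM + 0.5% dialyzed FBS; overnight 37 °C; cpd 15-pt titration, 5 h 37 °C; CellTiter-Glo 30 min RT; luminescence read; normalised to TOAB and DMSO controls.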

[17] = qHTS assay to identify small molecule agonists of the AP-1 signaling pathway (AID 1159526)
[18] = target: Retinoic acid receptor RXR-alpha (Homo sapiens) (UniProt P19793); experiment: qHTS assay to identify small molecule agonists of the RXR signaling pathway (AID 1159527); also: nearly all actives have a fitted effect of over 35% in size; also: potency is read from the fitted curve at half-maximal effect
Procedure, shortened: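 Beta-lactamase reporter assay, agonist format. Engineered HEK 293T line, charcoal-stripped FBS at 2%, overnight (16 hr) exposure, fluorescence at 460 and 530 nm after 405 nm excitation.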

[19] = target: Bile acid receptor (Homo sapiens) (UniProt Q96RI1); experiment: qHTS assay to identify small molecule antagonists of the farnesoid-X-receptor (FXR) signaling pathway (AID 743217; active = well fitted inhibition curve with a large enough effect in the signal ratio in the repeat runs, not every such curve was filed as active; the % refers to the signal ratio)
Procedure, shortened: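 HEK 293T FXR-UAS-bla, 5000 cells/well; compound + CDCA 50 uM final; 16 h, 37 °C; B/G FRET substrate 2 h RT; fluorescence.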

[20] = target: Bile acid receptor (Homo sapiens) (UniProt Q96RI1); experiment: qHTS assay to identify small molecule agonists of the farnesoid-X-receptor (FXR) signaling pathway (AID 743220; active = well fitted activation curve with a large enough effect in the signal ratio in the repeat runs, not every such curve was filed as active; the % refers to the signal ratio)
Procedure, shortened: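 Beta-lactamase reporter under UAS control in GeneBLAzer FXR HEK 293T cells (5000/well) measured with LiveBLAzer FRET substrate after 2 h at room temperature. Compound exposure lasted 16 h at 37C.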

Chain of Vitamin D3 receptor (Homo sapiens) (P11473 whole entry, looked up): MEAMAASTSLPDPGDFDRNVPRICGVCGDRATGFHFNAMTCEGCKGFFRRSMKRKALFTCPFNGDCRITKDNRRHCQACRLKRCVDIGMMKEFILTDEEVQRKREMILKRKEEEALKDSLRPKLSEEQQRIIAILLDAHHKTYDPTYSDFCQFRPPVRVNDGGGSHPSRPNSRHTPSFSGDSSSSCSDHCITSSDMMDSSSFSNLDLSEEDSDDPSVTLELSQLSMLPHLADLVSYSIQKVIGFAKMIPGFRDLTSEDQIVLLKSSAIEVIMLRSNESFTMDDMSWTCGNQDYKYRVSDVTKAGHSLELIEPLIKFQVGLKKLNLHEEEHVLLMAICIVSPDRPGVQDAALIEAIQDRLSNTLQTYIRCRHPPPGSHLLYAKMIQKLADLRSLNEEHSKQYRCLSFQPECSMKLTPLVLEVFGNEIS
Chain of Retinoic acid receptor RXR-alpha (Homo sapiens) (P19793 whole entry, looked up): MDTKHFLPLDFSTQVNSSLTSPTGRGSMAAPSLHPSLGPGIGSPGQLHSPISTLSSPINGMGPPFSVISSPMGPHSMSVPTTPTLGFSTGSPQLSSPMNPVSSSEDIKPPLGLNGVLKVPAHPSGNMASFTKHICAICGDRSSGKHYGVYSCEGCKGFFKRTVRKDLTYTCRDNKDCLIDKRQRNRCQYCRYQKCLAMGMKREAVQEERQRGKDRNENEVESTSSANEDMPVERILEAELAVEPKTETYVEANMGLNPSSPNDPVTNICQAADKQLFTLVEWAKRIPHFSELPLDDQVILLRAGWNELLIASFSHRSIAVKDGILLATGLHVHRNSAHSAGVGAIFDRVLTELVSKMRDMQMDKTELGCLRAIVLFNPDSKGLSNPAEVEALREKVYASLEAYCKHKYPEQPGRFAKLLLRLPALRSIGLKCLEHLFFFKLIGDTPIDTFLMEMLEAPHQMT
Chain of Bile acid receptor (Homo sapiens) (Q96RI1 whole entry, looked up): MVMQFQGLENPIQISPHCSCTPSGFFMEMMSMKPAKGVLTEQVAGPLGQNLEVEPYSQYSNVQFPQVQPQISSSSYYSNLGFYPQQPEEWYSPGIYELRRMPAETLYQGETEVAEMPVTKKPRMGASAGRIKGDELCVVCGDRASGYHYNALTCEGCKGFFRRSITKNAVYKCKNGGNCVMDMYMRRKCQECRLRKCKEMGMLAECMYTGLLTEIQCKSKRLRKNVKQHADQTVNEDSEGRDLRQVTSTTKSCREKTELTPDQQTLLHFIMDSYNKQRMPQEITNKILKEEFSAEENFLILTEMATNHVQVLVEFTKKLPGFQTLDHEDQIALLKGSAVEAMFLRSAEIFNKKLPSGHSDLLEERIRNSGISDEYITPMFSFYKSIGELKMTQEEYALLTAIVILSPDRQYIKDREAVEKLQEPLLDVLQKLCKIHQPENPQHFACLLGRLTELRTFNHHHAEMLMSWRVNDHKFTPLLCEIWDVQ
Chain of Peroxisome proliferator-activated receptor delta (Homo sapiens) (Q03181 whole entry, looked up): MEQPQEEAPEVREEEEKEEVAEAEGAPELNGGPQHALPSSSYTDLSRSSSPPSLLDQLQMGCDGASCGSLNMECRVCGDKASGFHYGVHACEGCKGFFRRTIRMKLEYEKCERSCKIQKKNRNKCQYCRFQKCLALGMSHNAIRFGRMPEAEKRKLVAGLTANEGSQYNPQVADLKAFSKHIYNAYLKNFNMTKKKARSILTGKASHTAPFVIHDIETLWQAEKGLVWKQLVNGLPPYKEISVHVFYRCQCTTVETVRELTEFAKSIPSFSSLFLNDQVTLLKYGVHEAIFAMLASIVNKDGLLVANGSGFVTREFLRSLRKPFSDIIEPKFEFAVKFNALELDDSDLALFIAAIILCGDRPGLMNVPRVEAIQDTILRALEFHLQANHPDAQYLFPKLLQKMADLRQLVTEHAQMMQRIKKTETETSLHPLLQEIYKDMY

| SMILES | Potency [1] | outcome [2] | Potency [3] | outcome [4] | Potency [5] | Potency [6] | outcome [7] | Potency [8] | Potency [9] | Potency [10] | Potency [11] | outcome [12] | Potency [13] | Potency [14] | Potency [15] | Potency [16] | Potency [17] | Potency [18] | Potency [19] | outcome [20] |
| --- | --- | --- | --- | --- | --- | --- | --- | --- | --- | --- | --- | --- | --- | --- | --- | --- | --- | --- | --- | --- |
| CNC | inactive | inactive | inactive | inactive | inactive | inactive | inactive | inactive | inactive | inactive | inactive | inactive | inactive | inactive | inactive | inactive | inactive | inactive | – | – |
| COCC(=O)N(c1c(C)cccc1C)C(C)C(=O)OC (stereo not given) | inactive | inactive | inactive | inactive | – | inactive | inactive | inactive | – | inactive | inactive | inactive | inactive | inactive | inactive | inactive | inactive | inactive | inactive | inactive |
| CCCn1cc[n+](C)c1 | inactive | inactive | inactive | inactive | inactive | inactive | – | – | inactive | inactive | inactive | inactive | inactive | inactive | inactive | inactive | inactive | inactive | – | – |
| C[N+](C)(C)Cc1ccccc1 | inactive | inactive | inactive | inactive | – | inactive | inactive | inactive | inactive | inactive | inactive | inactive | inactive | inactive | inactive | inactive | inactive | inactive | inactive | inactive |
| C[C@]12CCC(=O)C=C1CC[C@@H]1[C@@H]2CC[C@]2(C)C(=O)CC[C@@H]12 | inactive | inactive | inactive | – | – | inactive | – | – | – | inactive | inactive | inactive | inactive | inactive | 23.9 µM (active) and inactive | inactive | inactive | inactive | inactive | inactive |
| COc1ccc(N)cc1 | inactive | inactive | inactive | inactive | – | inactive | – | – | inactive | inactive | inactive | inactive | inactive | inactive | inactive | inactive | inactive | inactive | – | – |
| O=P1(N(CCCl)CCCl)NCCCO1 (stereo not given) | inactive | inactive | inactive | inactive | – | inactive | inactive | inactive | – | inactive | inactive | inactive | inactive | inactive | inactive | inactive | inactive | inactive | inactive | inactive |
| CCNc1nc(Cl)nc(NCC)n1 | inactive | – | inactive | – | inactive | inactive | inactive | inactive | inactive | inactive | inactive | inactive | inactive | inactive | 48.8 µM (active) and inactive | inactive | inactive | inactive and 12.2 µM (active) | inactive | inactive |
| Cc1cc(Cl)ccc1N | inactive | inactive | inactive | inactive | inactive | inactive | – | – | – | inactive | inactive | inactive | inactive | inactive | inactive | inactive | inactive | inactive | – | – |
| O=C(O)CCl | inactive | – | inactive | – | inactive | inactive | inactive | inactive | – | inactive | inactive | inactive | inactive | inactive | inactive | inactive | inactive | inactive | – | – |
| CCC[N+]1(C)CCCC1 | inactive | inactive | inactive | inactive | – | inactive | – | – | inactive | inactive | inactive | inactive | inactive | inactive | inactive | inactive | inactive | inactive | – | – |
| CCCCCC[n+]1ccccc1 | 55.5 µM (active) and 55.3 µM (active) and inactive | – | 55.5 µM (active) and inactive | – | inactive | inactive | – | – | – | inactive | inactive | inactive | inactive | inactive | inactive | inactive | inactive | inactive | – | – |
| CCCCCCn1cc[n+](C)c1 | inactive | – | inactive | – | inactive | inactive | – | – | – | inactive | inactive | inactive | inactive | inactive | inactive | inactive | inactive | inactive | – | – |
| CC(Cl)(Cl)C(=O)O | inactive | inactive | inactive | inactive | – | inactive | inactive | inactive | – | inactive | inactive | inactive | inactive | inactive | inactive | inactive | inactive | inactive | – | – |
| CCn1cc[n+](C)c1C | inactive | – | inactive | – | inactive | inactive | inactive | inactive | inactive | inactive | inactive | inactive | inactive | inactive | inactive | inactive | inactive | inactive | – | – |
